Rows were chosen to be rich in hits. Some 0.31% of all compounds tested hit in one or more screens of this group.
TRPML1 ag – qHTS for Agonists of the Human Mucolipin Transient Receptor Potential 1 (TRPML1) | Mucolipin-1 (Homo sapiens), Q9GZU1 | TRPML1-expressing cells, Ca2+ dye fluorescence, FDSS | activation, % (test concentration not listed) | 410,000 compounds, 0.12% hits; in the data active = activation above about 50%; inconclusive = mostly about 30% to 49%; note: 0% is about no effect
Target sequence (Q9GZU1 whole entry, looked up): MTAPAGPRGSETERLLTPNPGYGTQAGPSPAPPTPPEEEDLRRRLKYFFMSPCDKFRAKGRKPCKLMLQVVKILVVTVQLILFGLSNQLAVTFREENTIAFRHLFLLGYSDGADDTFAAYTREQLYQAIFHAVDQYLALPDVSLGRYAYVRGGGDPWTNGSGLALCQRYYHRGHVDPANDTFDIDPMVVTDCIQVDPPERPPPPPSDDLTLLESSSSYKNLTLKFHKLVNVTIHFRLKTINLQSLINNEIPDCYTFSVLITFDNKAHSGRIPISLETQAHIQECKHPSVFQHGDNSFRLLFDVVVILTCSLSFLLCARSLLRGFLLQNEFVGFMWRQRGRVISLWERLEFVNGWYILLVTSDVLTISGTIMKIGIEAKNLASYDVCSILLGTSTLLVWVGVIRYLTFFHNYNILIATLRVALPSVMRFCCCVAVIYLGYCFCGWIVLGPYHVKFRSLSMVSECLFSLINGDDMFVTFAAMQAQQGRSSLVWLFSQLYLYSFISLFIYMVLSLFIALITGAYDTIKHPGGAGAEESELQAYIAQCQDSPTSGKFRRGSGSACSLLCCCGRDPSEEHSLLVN
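Cells: TRPML1-DL, 1X Tet inducer, ~16 h at 37 degrees C/5% CO2. Dye: ABD Ca8 no-wash + quencher, 45-90 min RT. Read: 10 s baseline, compound add, 110 s agonist phase; 54-4 EC80 (4uM final), 110 s antagonist phase.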
TRPML1 blocker – qHTS for Inhibitors of the Human Mucolipin Transient Receptor Potential 1 (TRPML1) | Mucolipin-1 (Homo sapiens), Q9GZU1 | TRPML1-inducible cells, Ca2+ dye fluorescence, FDSS; active compounds read low; inhibition of EC80 agonist-evoked calcium signal | activity change, negative = inhibition, % (concentration not given with the values) | 390,000 compounds, 0.02% hits | AID 624415, 2012; in the data active = activity change below about -50%; inconclusive = between about -30% and that limit;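 note: stimulus is agonist 54-4 at its EC80 concentration; % is set by controls: 0 for no effect and ±100 for the full control effect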
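Calcium fluorescence in TRPML1-DL cells induced overnight with Tet: a 110 s read after compound pin addition, then a 110 s antagonist read after challenge with 54-4 at 4 uM final (EC80).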
TRPV1 ag – HTS Assay for Compounds that Act as Agonists of the Vanilloid Receptor 1. Transient receptor potential cation channel subfamily V member 1 (Homo sapiens), Q8NER1. TRPV1-expressing cells, Fluo-8 calcium influx, agonist mode. activation, % at 8.33 µM. 320,000 compounds, 0.19% hits; in the data active = activation above about 80%; inconclusive = between about 30% and that limit; note: 0% is about no effect
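TRPV1-expressing cells were cultured overnight at 35.5C and loaded with Fluo-8 calcium dye for 40 to 90 min at room temperature. After a 10 s baseline, compound was added and calcium influx was read kinetically for 3 min (ex 480/em 520 nm).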
TRPV1 PAM – HTS Assay for Compounds that Act as Potentiators of the Vanilloid Receptor 1. TRPV1-expressing cells, Fluo-8 calcium influx, capsaicin EC20 potentiation. potentiation, % at 8.33 µM. 320,000 compounds, 0.02% hits. Transient receptor potential cation channel subfamily V member 1 (Homo sapiens), Q8NER1. AID 540277, 2011; in the data active = potentiation above about 80%; inconclusive = between about 30% and that limit; note: 0% is about no effect
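Fluo-8 calcium influx in TRPV1-expressing cells, kinetic read (ex 480/em 520 nm). Compound added and read 3 min for agonist activity, followed by capsaicin at EC20 final and 2 min further read for enhancement.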
* hit, by the source's call; u = inconclusive; x = no result given; ! = a repeat was not active.

SMILES | TRPML1 ag | TRPML1 blocker | TRPV1 ag | TRPV1 PAM
COc1ccc(Cc2c(-c3ccc(OC)c(OC)c3)nc3ccc(C)cn23)c(C)c1 | -0.3 | x | x | x
COc1cc(OC)c(C(=O)NCc2nc(-c3ccccc3)no2)cc1OC | -0.8 | 12.8 | x | x
CN1/C(=C\C=C2/C(=O)Oc3ccccc3C2=O)C(C)(C)c2ccccc21 | 98.5* | -11.8 | 106.7* | -6.2
CCCCn1nnnc1C(c1ccccc1)N1CCN(Cc2c(F)cccc2Cl)CC1 (centres undefined) | 57.3* | x | x | x
Cc1ccccc1NC(=O)c1nc(S(=O)(=O)Cc2ccccc2F)ncc1Cl | 2.6 | x | x | x
Oc1ccccc1N=Cc1c(O)ccc2ccccc12 | 14.3 | 13.0 | 97.0* | -5.8
Cc1cc2c(NC(=O)Nc3ccccc3)cccc2nn1 | -0.2 | -3.5 | 86.6* | 11.6
CN1CCCc2cc(/C=C/c3ccnc4ccccc34)ccc21 | 52.5* | x | x | x
CCCCN(CCC#N)c1ccc(/C=C/c2ccnc3ccccc23)cc1 | 15.7 | x | x | x
CC(C)(C)c1ccc(S(=O)(=O)N2CCN(C3CCCC3)CC2)cc1 | -0.3 | 1.5 | 1.7 | 8.5
O=C(Cn1cc(SCc2ccc(Br)cc2)c2ccccc21)N1CCCCC1 | 0.1 | -3.6 | x | x
CC(C)Cc1nc(N2CCN(C(=O)c3ccco3)CC2)c(C#N)c2c1CCCC2 | -0.3 | -10.8 | u | -15.7
CN(C)c1ccc(/C=C/c2ccnc3ccc(Cl)cc23)cc1 | 5.3 | x | x | x
CC(C)(C)c1cc(CCC(=O)NCc2ccncc2)cc(C(C)(C)C)c1O | -0.4 | -4.1 | 91.3* | -12.4
Cc1ccc(NC2CCCN(C(=O)c3cccc4nccnc34)C2)cc1C (centres undefined) | -0.1 | 9.3 | -3.6 | 11.5
CC1=C(C(=O)Nc2cccnc2)C(c2ccccc2)n2nc(SCc3ccccc3F)nc2N1 (centres undefined) | -0.6 | -3.1 | x | x
CC(C)CC(=NNC(=O)c1ccncc1)c1cc(Cl)ccc1O | 70.5* | 7.4 | x | x
COc1ccccc1N1CCN(C2CCCCC2NS(=O)(=O)c2ccc(Cl)cc2)CC1 (centres undefined) | 0.0 | 82.1 | 19.4 | -1.3
CC(C)(C)c1ccc(OCC(=O)Nc2ccncc2)c(Br)c1 | x | x | 97.1* | -2.7
CCCOc1ccc(C(=O)NC(=S)NNC(=O)c2c(-c3ccccc3)noc2C)cc1 | 64.7* | 38.6 | u | -32.2
COc1cc(/C=C/c2ccnc3ccccc23)ccc1N(C)C | 57.7* | x | x | x
CC(C)C[C@H]1CN(CCCC[C@H]2CNC(=O)C(=O)N2CC2CCCCC2)C(=O)C(=O)N1CCC1CCCCC1 | -0.7 | x | x | x
COc1ccc(N=Cc2c(O)c3ccccc3n2C(C)=O)cc1 | 12.0 | 3.3 | u | -7.5
N#CC1=C(N)OC2=C(CC/C2=C\c2ccccc2Cl)C1c1ccccc1Cl (centres undefined) | 1.5 | -9.6 | -0.2 | 17.5
COc1ccc(NS(=O)(=O)c2cc(NC(=O)c3cnc(C)cn3)ccc2N2CCCCC2)cc1 | -0.4 | 44.8 | 90.2* | -3.2
SMILES | TRPML1 ag | TRPML1 blocker | TRPV1 ag | TRPV1 PAM
CCCn1c(C(C)Nc2nc(-c3cc(Cl)c(N)c(Cl)c3)cs2)nc2cc(Cl)c(N3CCCCC3)cc21 (centres undefined) | -1.2 | -2.8 | 85.6* | 16.9
Cc1nnc(N2CCC(C(=O)NC3CCCCC3)CC2)c2nn(-c3ccccc3)c(C)c12 | 1.7 | -58.2* | x | x
COc1ccc(OCC(=O)NC(Cc2c[nH]c3ccccc23)C(=O)O)cc1 (centres undefined) | 1.9 | -0.4 | x | x
NC(=Nc1ccc(Cl)cc1)c1ccccc1 | 64.8* | -5.2 | 12.7 | -3.3
COc1ccc(CCSc2n[nH]c(C(C)C)n2)cc1 | -1.3 | x | x | x
CC(=O)Nc1ccc(Nc2nc(Nc3ccc(Cl)cc3)nc(N3CCOCC3)n2)cc1 | -0.9 | x | x | x
CC1CCC(NC(=O)c2ccc3c(c2)N(Cc2ccccc2F)C(=O)c2ccccc2S3=O)CC1 (centres undefined) | -0.3 | 48.2 | x | x
CN(C)c1ccc(/C=C/c2ccc3ccccc3n2)cc1 | 52.3*! | -11.0 | 25.9 | 14.1
CCc1ccc(N2CC(c3nc4ccccc4n3Cc3ccccc3C)CC2=O)cc1 (centres undefined) | -0.4 | 34.9 | x | x
CCNC(=S)N1CCC(C(=O)c2ccc(Cl)cc2)CC1 | 0.6 | 12.0 | 80.6* | 0.7
O=C(Nc1ccc2c(c1)CCC2)c1cc(F)cc(F)c1 | 1.1 | -11.4 | u | -3.3
Cc1ccc2c(c1)nnn2C1CCN(C(=O)NCc2ccccc2)CC1 | -0.7 | -9.2 | 88.7* | -13.3
CN(C)c1ccc(/C=C/c2ccc3cc(N(C)C)ccc3n2)cc1 | 8.9 | x | x | x
Cc1ccc(NC(=O)c2ccc3c(c2)CCN3S(C)(=O)=O)cc1 | -0.7 | 2.0 | x | x
Cc1ccc(O)c(NC(=S)NC(=O)Cc2ccc(Cl)cc2)c1 | 74.6* | 0.7 | 11.2 | 9.7
